# Screening data from PubChem BioAssay.
# ELG1 genotox – inducers of genotoxicity in HEK293T ELG1-luciferase cells. HEK293T ELG1-luciferase reporter, luminescence, 16 h. Potency, µM (series often up to 46 µM), for inactives: top-dose activity change, positive = activation, hits mostly activators. actives 1.3% (n = 330,000). AID 504466; note: % of control where 0% means no effect; nearly all actives have a fitted effect of over 60% in size
#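 16 hr compound incubation (37 °C, 5% CO2) of HEK293T cells carrying luciferase-tagged ELG1; luciferase then measured by ONE-Glo luminescence after 30 min at RT.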
# NPC1 prom act – NPC1 promoter activation; Potency, µM (series often up to 9.22 µM), without a hit: at the highest dose activation, actives largely listed as activators; AID 485313; actives 2.4% (n = 320,000); Huh7 NPC1 promoter luciferase reporter, 24 h; note: % of control where 0% means no effect; nearly all actives have a fitted effect of over 60% in size
#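 Cells: Huh7 expressing luciferase under the NPC1 promoter, 1500/well. Seeded 2 h, compound added, incubated 24 h at 37 °C. Luciferase reagent, 10 min ambient, then luminescence.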
# ELG1 repair inh – blocks ELG1-dependent DNA repair in HEK293T cells; HEK293T ELG1-luciferase reporter, luminescence, 16 h; DNA damage induced by 5-fluorouridine; Potency, µM (series often up to 46.1 µM), inactives show at the highest dose activity change, negative = inhibition, hits mostly inhibitors; actives 2.3% (n = 330,000); note: % is set by controls: 0 for no effect and ±100 for the full control effect; nearly all actives have a fitted effect of over 55% in size
#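 Luminescence from the luciferase reporter, measured 30 min after ONE-Glo reagent at room temperature, was the read-out. Beforehand, 2,000 cells per well were exposed for 16 hr at 37 °C to 5-fluorouridine together with compound or vehicle.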
# FLuc modulator – firefly luciferase modulation, counter-screen for miR-21 project. Potency, µM (doses to about 57.5 µM), inactives show at the highest dose activity change, negative = inhibition, usual class: inhibitors. P08659. purified FLuc, Km substrates, luminescence inhibition. actives 6.9% (n = 360,000);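 note: plate controls were vehicle for no effect and reference inhibitor for full effect; nearly all actives have a fitted effect of over 55% in size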
# Target sequence (P08659 whole entry, looked up): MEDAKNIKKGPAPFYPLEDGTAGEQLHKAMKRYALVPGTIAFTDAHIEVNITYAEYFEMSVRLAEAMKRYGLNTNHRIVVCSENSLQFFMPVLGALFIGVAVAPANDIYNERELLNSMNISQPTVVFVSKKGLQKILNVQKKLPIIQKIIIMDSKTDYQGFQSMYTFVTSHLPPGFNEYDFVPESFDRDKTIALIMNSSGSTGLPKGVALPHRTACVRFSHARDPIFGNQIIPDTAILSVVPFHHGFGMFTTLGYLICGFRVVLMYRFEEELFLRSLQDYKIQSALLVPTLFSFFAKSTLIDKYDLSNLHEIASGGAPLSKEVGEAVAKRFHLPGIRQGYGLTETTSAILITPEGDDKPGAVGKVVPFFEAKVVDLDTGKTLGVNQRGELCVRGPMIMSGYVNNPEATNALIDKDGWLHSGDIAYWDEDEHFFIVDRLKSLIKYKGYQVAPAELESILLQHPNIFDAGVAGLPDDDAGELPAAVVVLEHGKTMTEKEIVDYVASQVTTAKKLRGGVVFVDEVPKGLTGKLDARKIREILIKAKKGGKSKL
#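 Purified P. pyralis luciferase (10nM final) with 10uM D-luciferin and 10uM ATP (Km levels) in 50mM Tris acetate pH 7.5, 10mM Mg acetate, 0.01% Tween-20, 0.05% BSA; qHTS 6-point titration, ~60 µM downward; luminescence read.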
# Rab9 promoter act – Rab9 promoter activation. Huh7 Rab9 promoter-luciferase reporter, luminescence, 24 h. Potency, µM (series often up to 9.22 µM), for inactives: at the highest dose activation, negative = inhibition, usual class: activators. actives 2.8% (n = 320,000); note: % of control where 0% means no effect; nearly all actives have a fitted effect of over 60% in size
#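 Cell-based reporter: Huh7 stable for Rab9 promoter-driven luciferase, plated in reduced-serum medium with 10% FBS at 1500 cells/well, compound-treated 24 h at 37 °C, luminescence read after 10 min reagent.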
# SMN2 splice enh – enhancers of SMN2 splice variant expression | HEK293 SMN2-luciferase splicing reporter, luminescence, 30-36 h | Potency, µM (titrated, usually from 46.1 µM), without a hit: at the highest dose activity change, positive = activation, most hits filed as activators | actives 2.8% (n = 210,000) | AID 1458; note: % of control where 0% means no effect; nearly all actives have a fitted effect of over 55% in size
#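 HEK293 cells carry an SMN2 […]–luciferase reporter in which exon 7 inclusion puts luciferase in frame. Cells were plated 10-12 h before compound addition, then incubated 30-36 h at 37C. ONE-Glo luminescence was read; sodium butyrate at 4.5 mM final served as control.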
# * hit, by the source's call; u = inconclusive; x = no result given; [ ] = dose if it differs, or a comment. Shown are actives, neighbours in structure and some others; about 9.2% of the full set was active somewhere. Calls come from the whole dose curve; as a rule, active = well fitted curve in the direction sought with a large enough effect; inconclusive = small, poorly fitted or top-dose-only effect, or another doubt; inactive = no such curve, though single readings can be large; an effect the other way counts as inactive or inconclusive. Potency is the fitted concentration of half-maximal effect.
SMILES,ELG1 genotox,NPC1 prom act,ELG1 repair inh,FLuc modulator,Rab9 promoter act,SMN2 splice enh
O=[N+]([O-])c1ccc(NC(=S)N2CCc3ccccc32)cc1,-3.0%,19.0%,-15.5%,u,-2.0%,x
Cc1cc(=O)oc2c(C)c(OCC(=O)N3CCN(c4ccc(F)cc4)CC3)ccc12,-4.5%,-1.3%,u,4.6%,-2.7%,x
COc1ccc(OC)c(NC(=O)C(NS(=O)(=O)c2ccc3c(c2)CCCC(=O)N3)C(C)C)c1 (configuration not stated),x,x,x,0.6%,x,x
Cc1ccc(C)c2[nH]c(=O)c(CCNC(=O)c3ccco3)cc12,0.0%,-4.5%,11.6%,5.5%,-10.1%,-52.0%
COc1ccccc1C(=O)NC(CCSC)C(=O)NCCCn1nc(C)cc1C (configuration not stated),0.8%,-0.1%,18.8%,0.1%,-1.9%,x
O=C=Nc1ccc(Cc2ccc(N=C=O)cc2)cc1,x,x,x,x,x,-6.6%
Cc1cc(CN2CCN(CC(=O)Nc3cc(C(F)(F)F)ccc3-n3cncn3)CC2)no1,-0.1%,0.0%,-24.2%,-0.5%,-3.2%,x
O=C(Nc1ccc(N2CCN(C(=O)c3ccco3)CC2)cc1)c1ccc2c(c1)OCO2,6.7%,1.8%,18.4µM*,-0.1%,-0.8%,-39.1%
CC(C)(C)c1ccc(/C=C2\Oc3cc(O)ccc3C2=O)cc1,0.4%,15.4%,u,u,-0.3%[1.84 µM],x
COc1ccc(-c2[nH]ncc2CN2CCCOc3c(cccc3OC)C2)c(OC)c1,0.6%,-3.3%,-5.3%,-1.0%,8.4%,x
CCc1ccccc1OCC(=O)Nc1ccc(F)c(S(=O)(=O)N2CCOCC2)c1,-6.1%,-0.5%,-23.6%,3.3%,-1.2%,x
Cc1nn(-c2ccccc2)c(Cl)c1C(=O)NCc1ccccc1F,-1.1%,-6.4%,-10.3%,-0.3%,-0.5%,x
COc1cc(O)oc1C=Nc1ccc(Oc2ccccc2)cc1,15.6%,u,u,15.1µM*,u,-22.6%
CCC(C)c1ccc(NC(=O)c2ccco2)cc1 (configuration not stated),0.58µM*,0.141µM*,u,0.426µM*,0.316µM*,x
Cc1ccc(NC(=O)/C=C/c2cccc(C(F)(F)F)c2)cc1,-1.7%,-2.5%,-6.2%,u,6.7%,x
COc1cc(C(=O)NC2CCN(CC(=O)NC3CCCCC3)CC2)cc(OC)c1OC,0.8%,0.9%,-0.4%,0.8%,-1.5%,x
CC(=O)Nc1ccc(C2NC(=O)c3ccccc3O2)cc1 (configuration not stated),-1.2%,7.4%,-4.9%,-2.3%,10.1%,x
Cc1ncc(CO)c2c1Oc1nc(-c3ccccc3)nc(SCC(=O)N(C)c3ccccc3)c1C2,x,-8.2%,u,-3.7%,-1.8%,x
N#C/C(=N\Nc1ccc(S(=O)(=O)N2CCCCCC2)cc1)C(N)=S,-16.8%,-1.6%,20.6µM*,u,0.2%,-23.0%
Cc1ccc(S(=O)(=O)N2CCN(C(=O)CSC3CCCC3)CC2)c(C)c1,-17.0%,0.2%,20.6µM*,-1.6%,-4.4%,-29.9%
CCCCOc1ccc(C(=O)NCCc2cccs2)cc1,u,3.98µM*,u,7.57µM*,1.78µM*,12.6µM*
C=CCc1ccccc1Oc1cc(OC)nc(N)n1,2.5%,-1.3%,12.4%,3.9%,-7.4%,x
CC(=O)Nc1ccc(-c2cn3c(n2)SCC3)cc1,u,u,u,u,2.82µM*,x
Cc1cc(Nc2ccc(C(=O)O)c(O)c2)n2ncnc2n1,x,x,x,2.7%,x,-4.7%
O=C(CSc1ncn[nH]1)Nc1ccc2c(c1)OCCO2,u,11.8%,u,u,u,5.4%
SMILES,ELG1 genotox,NPC1 prom act,ELG1 repair inh,FLuc modulator,Rab9 promoter act,SMN2 splice enh
Cc1ccc(-c2noc(CSc3ccccc3)n2)cc1,7.31µM*,1.78µM*,u,2.13µM*,1.78µM*,u
O=C(NC(=O)c1ccccc1)Nc1ccccn1,u,-22.6%,u,0.269µM*,1.26µM*,x
CCOc1ccc(C(=O)NCc2nc3cccnc3n2Cc2cccc(OC)c2)cc1,x,x,x,-1.8%,x,x
C/C(=N\Nc1ccc(S(N)(=O)=O)cc1[N+](=O)[O-])c1ccccc1O,3.9%,-0.2%,-10.6%,3.1%,-6.4%,x
COc1cccc(CN(C)Cc2c(O)ccc3ccccc23)c1,0.0%,3.0%,-8.6%,10.7µM*,-0.3%,x
CCN(CC)c1ccc(C=C2C(=O)OC(C)(C(C)(C)C)OC2=O)cc1 (configuration not stated),1.4%,-4.7%,u,-1.4%,1.6%,8.7%
Cc1ccc(C(c2cc(Cl)c3cccnc3c2O)N2CCN(C)CC2)cc1 (configuration not stated),-6.8%,-8.1%,16.4µM*,-3.5%,14.4%,x
COc1ccc(C(=O)Nc2ccc(S(=O)(=O)Nc3onc(C)c3C)cc2)cc1,2.9%,-0.5%,3.0%,21.3µM*,-6.0%,2.8%
CCOC(=O)c1c(OCC)[nH]c2c1cc(O)c1ccccc12,-15.8%,10.2%,20.6µM*,u,-0.8%,-8.6%
COc1ccccc1OCc1ccc(C(=O)Nc2ccccc2)cc1,7.3%,u,u,-17.1%,u,x
O=C(CN1CCCCC1)Nc1nc(-c2ccccc2)cs1,u,u,u,21.3µM*,22.4%,x
Cc1cc2nc(C3CCN(C(=S)NCC(C)C)CC3)[nH]c2cc1C,3.3%,0.2%,-9.7%,16.9µM*,-0.9%,-3.1%
CCOc1ccc(/C=C/C(=O)Oc2ccccc2)cc1,5.2%,-3.6%,5.5%,1.51µM*,11.5%,x
Cc1nn(-c2ccccc2)c2c1C(c1ccco1)C(C#N)=C(N)O2 (configuration not stated),1.2%,-0.2%,u,13.5µM*,7.3%,1.2%
Cc1ccc(OC(=O)C2CCN(C(=O)c3ccccc3C)CC2)c(Br)c1,-6.8%,2.4%,u,0.6%,-0.2%,x
CCOC(=O)c1cc(C(=O)Nc2cccc(C)c2)nn1C,u,1.58µM*,u,4.78µM*,1.41µM*,12.6µM*
COc1ccccc1NS(=O)(=O)c1ccc2oc(N)nc2c1,0.0%,4.7%,4.5%,-0.3%,-8.0%,x
Cc1cc(NC(=O)c2ccccc2)ccc1NC(=O)c1ccccc1Cl,-3.6%,-0.2%,0.8%,u,10.1%,x
CCC(=O)NCCc1nc2cc(NC(=O)COc3ccccc3)ccc2n1C,18.7%,u,u,u,u,x
O=C(CCCOc1ccccc1)Nc1ccc(Cl)c(S(=O)(=O)N2CCOCC2)c1,-4.4%,x,13µM*,x,x,x
